The list is not random: actives were taken first. Their share in the collection is about 7.3%.
SMN2 splice enh: enhancers of SMN2 splice variant expression. HEK293 SMN2-luciferase splicing reporter, luminescence, 30-36 h. Potency, µM (top dose mostly 46.1 µM), for the others: at the highest dose activity change, positive = activation, actives largely listed as activators. 210,000 compounds, 2.8% hits; note: % of control where 0% means no effect; nearly all actives have a fitted effect of over 55% in size
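qHTS luciferase splicing reporter: luminescence rises when SMN2 exon 7 is included in transfected HEK293 cells. Compound exposure lasted 30-36 h at 37C, with 4.5 mM final sodium butyrate as control, followed by a ONE-Glo read.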
FLuc counter: counter-screen for miR-21 project: firefly luciferase inhibitors or activators | Potency, µM (highest dose often 57.5 µM), without a hit: at the top dose activity change, negative = inhibition, usual class: inhibitors | AID 588342 | 360,000 compounds, 6.9% hits | purified FLuc, Km substrates, luminescence inhibition | P08659;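 note: plate controls were vehicle for no effect and reference inhibitor for full effect; nearly all actives have a fitted effect of over 55% in size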
Target sequence (P08659 whole entry, looked up): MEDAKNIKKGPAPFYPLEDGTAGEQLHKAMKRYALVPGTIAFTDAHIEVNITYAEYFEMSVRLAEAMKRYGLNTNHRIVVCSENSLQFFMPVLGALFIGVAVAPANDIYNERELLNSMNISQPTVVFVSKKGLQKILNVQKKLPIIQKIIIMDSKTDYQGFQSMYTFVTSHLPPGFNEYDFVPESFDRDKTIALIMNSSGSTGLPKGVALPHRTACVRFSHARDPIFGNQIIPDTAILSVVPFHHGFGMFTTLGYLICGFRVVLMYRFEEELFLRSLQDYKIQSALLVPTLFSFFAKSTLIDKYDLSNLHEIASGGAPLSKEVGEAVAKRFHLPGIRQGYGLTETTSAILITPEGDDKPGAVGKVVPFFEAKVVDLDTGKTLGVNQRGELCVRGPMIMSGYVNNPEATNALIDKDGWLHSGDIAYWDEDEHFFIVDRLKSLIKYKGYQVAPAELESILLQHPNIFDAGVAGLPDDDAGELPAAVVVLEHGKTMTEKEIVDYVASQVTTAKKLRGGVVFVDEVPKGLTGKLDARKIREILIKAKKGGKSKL
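Biochemical qHTS of compounds, final roughly 60 µM downward over six points, against 10 nM purified firefly luciferase using Km concentrations of substrates (10 uM D-luciferin, 10 uM ATP) in Tris acetate pH 7.5 buffer; luminescence output.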
NPC1 promoter act: activators of NPC1 promoter | Huh7 NPC1 promoter luciferase reporter, 24 h | Potency, µM (titrated, usually from 9.22 µM), without a hit: at the highest dose activation, hits mostly activators | 320,000 compounds, 2.4% hits | AID 485313; note: % of control where 0% means no effect; nearly all actives have a fitted effect of over 60% in size
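Luminescence read-out of NPC1 promoter-driven luciferase in stably transfected Huh7 cells; compounds delivered in DMSO and left 24 h at 37C, 5% CO2, qHTS titration format.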
Rab9 prom act: activates the Rab9 promoter | Huh7 Rab9 promoter-luciferase reporter, luminescence, 24 h | Potency, µM (titrated, usually from 9.22 µM), without a hit: at the highest dose activation, negative = inhibition, hits mostly activators | 320,000 compounds, 2.8% hits | AID 485297; note: % of control where 0% means no effect; nearly all actives have a fitted effect of over 60% in size
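Measured in stably transfected Huh7 cells bearing a Rab9 promoter–luciferase construct: 24 h compound treatment at 37 °C, followed by luminescence detection.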
ELG1 genotoxic: inducers of genotoxicity in HEK293T ELG1-luciferase cells; HEK293T ELG1-luciferase reporter, luminescence, 16 h; Potency, µM (doses to about 46 µM), inactives show top-dose activity change, positive = activation, hits mostly activators; 330,000 compounds, 1.3% hits; note: % of control where 0% means no effect; nearly all actives have a fitted effect of over 60% in size
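16 hr compound incubation (37 °C, 5% CO2) of HEK293T cells carrying luciferase-tagged ELG1; luciferase then measured by ONE-Glo luminescence after 30 min at RT.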
uPA surface inh: blocks generation of uPA at the cell surface. Potency, µM (titrated, usually from 38.3 µM), inactives show top-dose activity change, negative = inhibition, most hits filed as inhibitors. 330,000 compounds, 0.31% hits. AID 540303. cell surface uPA generation assay, qHTS; active = well fitted inhibition curve with a large enough effect; inconclusive = small, poorly fitted or top-dose-only effect; inactive = no such curve, though single readings can be large or run the other way; tested in mouse RAW 264.7 cells; note: % is set by controls: 0 for no effect and ±100 for the full control effect; nearly all actives have a fitted effect of over 55% in size
Active calls of the source: *; u = inconclusive; x = no result given; [ ] = another dose, or the depositor's remark. Unless noted, calls come from the whole dose curve; as a rule, active = well fitted curve in the direction sought with a large enough effect; inconclusive = small, poorly fitted or top-dose-only effect, or another doubt; inactive = no such curve, though single readings can be large; an effect the other way counts as inactive or inconclusive. Potency is the fitted concentration of half-maximal effect.

SMILES	SMN2 splice enh	FLuc counter	NPC1 promoter act	Rab9 prom act	ELG1 genotoxic	uPA surface inh
Clc1ccc(SCc2nc3ccccc3[nH]2)cc1	11%	9.5µM*	u	u	-3%	x
COc1ccc(Cc2nc(-c3ccncc3)no2)cc1	x	u	2%	-14%	8%	15%
COC(=O)c1c(NC(=O)/C=C/c2ccc(OC)cc2)sc2c1CCC2	1%	3%	x	x	x	x
Cc1ccc(C(=O)NCCC(=O)N2CCCC2)cc1	x	11µM*	4µM*	3.2µM*	23µM*	11%
O=C(O)c1cc(-c2ccc(O)cc2)nc2ccccc12	-5%	u	0%	-2%	3%	x
O=C(Nc1ccc(-c2nc3ccccc3o2)cc1)c1ccc2c(c1)OCO2	-4%	5%	x	x	x	x
CN(C)c1ccc(/C=C2\N=C(C(C)(C)C)OC2=O)cc1	x	1.5µM*	1%	-4%	0%	u
CCOc1ccc(NC(=O)CCc2nnc3n(C)c(=O)c4sccc4n23)cc1	0%	-6%	x	x	x	x
NNc1nc2sc3c(c2c(=O)n1Cc1ccccc1)CCC3	x	6.7µM*	-4%	17%	6%	-1%
O=C(Nc1cnc2sccn2c1=O)c1ccccc1Cl	23%	15µM*	1.6µM*	u	18µM*	-3%
COCCCN=Cc1c(-c2ccccc2)[nH]n(-c2nc3ccccc3s2)c1=O	x	15µM*	-6%	1%	1%	7%
Cc1ccccc1NCc1nnc2n1CCCCC2	17%	-3%	2%	0%	1%	14%
c1nc(NCCc2cnc[nH]2)c2[nH]cnc2n1	-4%[9.22 µM]	x	x	x	x	x
C/C(=N\Nc1ccc([N+](=O)[O-])cc1)c1cccc(N)c1	u	19µM*	u	u	14%	-1%
CCc1cccc(NC(=O)C(Cc2ccccc2)n2cccc2)c1 (stereo not drawn)	-9%	-12%	x	x	x	x
CC1CCN(c2ccc(NC(=O)c3cccnc3)cc2)CC1	28µM*	12µM*	u	u	11%	-1%
O=C(/C=C/c1ccccc1)NCCc1c[nH]c2ccccc12	x	x	x	x	x	0%
CC1CCCN(C(=O)C2CCN(C(=O)Nc3ccccc3)CC2)C1 (stereo not drawn)	x	-1%	2%	0%	-2%	-12%
O=C(Cn1ccc([N+](=O)[O-])n1)Nc1ccccn1	x	2%	-1%	3%	1%	-5%
CCOC(=O)c1snc(C(=O)NC2CCCCC2)c1N	x	13µM*	u	3.5µM*	8.2µM*	x
COC(=O)c1[nH]c2cc(OC)c(OC)cc2c1/C=N/Nc1ccccc1	x	u	-3%	-3%	8%	-8%
CCOc1ccc(NC(=O)CSC2=Nc3ccccc3C3=NC(Cc4ccccc4)C(=O)N23)cc1 (stereo not drawn)	x	-12%	x	x	x	x
COc1cnc(-c2ccccn2)nc1Sc1ccc(C)cc1	-104%	-7%	-27%	0%	-14%	0%
Cc1ccc2cc(CCNC(=O)CCCc3ccccc3)c(=O)[nH]c2c1C	x	0%	-6%	2%	-2%	2%
Cc1nc2ccc(C(=O)N/N=C/c3ccccc3O)cc2[nH]1	x	12µM*	u	u	u	-5%
SMILES	SMN2 splice enh	FLuc counter	NPC1 promoter act	Rab9 prom act	ELG1 genotoxic	uPA surface inh
COc1cccc(NC(=O)Nc2ccc(CC(=O)O)cc2)c1	-8%	19µM*	-7%	2%	1%	-6%
CN(C)c1ccc(/C=C2\SC(=S)N(Nc3ncc(C(F)(F)F)cc3Cl)C2=O)cc1	7%	9.5µM*	5%	-2%	0%	x
Cc1ccccc1NC(=O)c1cc(=O)c2ccccc2o1	-3%	-15%	3%	15%	2%	0%
CSc1nnc(-c2ccc(F)cc2)o1	-2%	-14%	-3%	7%	9%	2%
O=C(CSc1ccccn1)Nc1ccc2c(c1)C(=O)c1ccccc1C2=O	10µM*	u	2.8µM*	4µM*	16µM*	-2%
N#Cc1ccccc1COC(=O)CCC(=O)c1cccs1	x	12µM*	1%	3%	4%	2%
COC(=O)c1ccccc1NC(=O)c1ccc2c(c1)CC(C)O2 (stereo not drawn)	x	17µM*	28%	2.2µM*	5%	4%
CC(=O)Nc1ccc(C(=O)COC(=O)c2ccco2)c(F)c1	x	13µM*	-4%	-8%	4%	-56%
O=C(c1cc2cc([N+](=O)[O-])ccc2oc1=O)N1CCOCC1	x	2.4µM*	-32%	-33%	-3%	2%
Cc1ccc(S(=O)(=O)NCc2ccccc2)cc1C(=O)NCc1ccccn1	x	0%	-3%	0%	-8%	6%
Cc1cc(/C=C\c2ccccc2)nc2ccccc12	x	1.5µM*	23%	u	u	u
O=C(COc1ccc2ccccc2c1)NCC1CCCO1 (stereo not drawn)	x	-12%	2%	0%	8%	-2%
O=C(Nc1nnc(-c2ccc(F)cc2)o1)c1cc(Cl)sc1Cl	-78%	-14%	-1%	1%	u	-10%
Cc1ccc(S(=O)(=O)N2CCN(C(=O)COC(=O)CCCOc3ccccc3)CC2)c(C)c1	x	-2%	-7%	-2%	2%	-1%
C/C(=N\Nc1nncc2ccccc12)c1ccc(O)cc1	x	0.95µM*	1.3µM*	0.71µM*	28%	-6%
CCCCNC(=O)COC(=O)c1c2c(nc3ccccc13)/C(=C/c1cccs1)CC2	11µM*	7.6µM*	-32%	-30%	-12%	-10%
Cc1cc(C)nc(N/N=C/c2ccccc2OCc2ccccc2)n1	-2%	u	-1%	1%	-2%	5%
Cc1cc2nc(-c3ccc(SCC(=O)N4CCOCC4)nc3)[nH]c2cc1C	u	0.67µM*	u	3.5µM*	2%	x
O=C(Cn1ncc2c3ccccc3n(Cc3ccccc3F)c2c1=O)NC1CCCCCC1	-9%	0%	x	x	x	x
Cc1ccc(Sc2ncccc2C(=O)NCC(c2ccc(F)cc2)N2CCOCC2)c(C)c1 (stereo not drawn)	x	-1%	-7%	-3%	-1%	-9%
CN(C)/N=C/c1ccc(OS(=O)(=O)c2ccccc2)cc1	x	21µM*	3.5µM*	2.8µM*	8.2µM*	-2%
